Laboratory results as given in ChEMBL document CHEMBL1961873, “Compounds: GSK PKIS; Assays: Nanosyn kinase panel” (2012).

Columns and labels:
[1] = biological target: Rho-associated protein kinase 1 (Homo sapiens) (UniProt Q13464); conditions: at 1 µM;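 also: reported values are mean percent inhibition of ROCK1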
[2] = biological target: Rho-associated protein kinase 2 (Homo sapiens) (UniProt O75116); conditions: at 0.1 µM
[3] = biological target: Rho-associated protein kinase 2 (Homo sapiens) (UniProt O75116); conditions: at 1 µM
[4] = biological target: Ribosomal protein S6 kinase alpha-1 (Homo sapiens) (UniProt Q15418); conditions: at 0.1 µM
Chain of Ribosomal protein S6 kinase alpha-1 (Homo sapiens) (Q15418 whole entry): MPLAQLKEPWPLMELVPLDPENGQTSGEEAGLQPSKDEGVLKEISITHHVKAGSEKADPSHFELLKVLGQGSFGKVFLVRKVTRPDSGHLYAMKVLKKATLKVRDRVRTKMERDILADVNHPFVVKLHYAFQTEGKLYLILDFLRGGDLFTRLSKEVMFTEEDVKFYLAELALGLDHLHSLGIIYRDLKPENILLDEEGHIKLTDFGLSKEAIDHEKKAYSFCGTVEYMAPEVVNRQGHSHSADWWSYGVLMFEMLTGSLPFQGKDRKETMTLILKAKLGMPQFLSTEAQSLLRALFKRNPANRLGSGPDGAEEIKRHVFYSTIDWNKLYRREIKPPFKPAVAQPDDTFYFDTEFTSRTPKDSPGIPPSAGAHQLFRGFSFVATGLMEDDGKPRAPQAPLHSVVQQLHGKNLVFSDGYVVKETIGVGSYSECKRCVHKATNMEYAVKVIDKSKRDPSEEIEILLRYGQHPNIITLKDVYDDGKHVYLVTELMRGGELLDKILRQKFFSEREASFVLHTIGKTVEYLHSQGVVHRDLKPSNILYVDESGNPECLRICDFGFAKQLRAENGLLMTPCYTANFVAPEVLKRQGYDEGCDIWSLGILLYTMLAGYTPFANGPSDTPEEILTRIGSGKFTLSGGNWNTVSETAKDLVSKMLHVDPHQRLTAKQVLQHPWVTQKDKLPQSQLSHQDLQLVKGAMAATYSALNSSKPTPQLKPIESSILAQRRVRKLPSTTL

[5] = biological target: Ribosomal protein S6 kinase alpha-1 (Homo sapiens) (UniProt Q15418); conditions: at 1 µM
[6] = biological target: Ribosomal protein S6 kinase alpha-3 (Homo sapiens) (UniProt P51812); conditions: at 0.1 µM
Chain of Ribosomal protein S6 kinase alpha-3 (Homo sapiens) (P51812 whole entry): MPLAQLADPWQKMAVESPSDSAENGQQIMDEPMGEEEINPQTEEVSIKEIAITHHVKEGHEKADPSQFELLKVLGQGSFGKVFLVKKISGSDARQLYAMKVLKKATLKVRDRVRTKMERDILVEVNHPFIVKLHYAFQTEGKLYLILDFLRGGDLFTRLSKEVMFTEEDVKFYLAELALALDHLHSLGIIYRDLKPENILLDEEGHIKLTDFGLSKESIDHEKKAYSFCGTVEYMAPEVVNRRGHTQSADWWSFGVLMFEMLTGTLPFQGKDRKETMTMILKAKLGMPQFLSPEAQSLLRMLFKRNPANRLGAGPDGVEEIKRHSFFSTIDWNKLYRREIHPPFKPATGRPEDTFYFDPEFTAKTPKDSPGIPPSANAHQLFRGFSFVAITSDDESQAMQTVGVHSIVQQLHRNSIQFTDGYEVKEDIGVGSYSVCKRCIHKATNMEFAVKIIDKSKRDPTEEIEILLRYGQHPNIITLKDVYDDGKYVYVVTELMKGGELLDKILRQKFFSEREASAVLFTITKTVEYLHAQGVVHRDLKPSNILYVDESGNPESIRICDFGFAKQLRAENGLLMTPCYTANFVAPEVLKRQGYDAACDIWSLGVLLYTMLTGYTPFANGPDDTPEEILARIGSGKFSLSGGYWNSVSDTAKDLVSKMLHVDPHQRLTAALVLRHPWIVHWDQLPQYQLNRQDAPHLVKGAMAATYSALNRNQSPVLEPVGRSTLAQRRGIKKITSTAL

[7] = biological target: Ribosomal protein S6 kinase alpha-3 (Homo sapiens) (UniProt P51812); conditions: at 1 µM
[8] = biological target: Ribosomal protein S6 kinase alpha-2 (Homo sapiens) (UniProt Q15349); conditions: at 0.1 µM
[9] = biological target: Ribosomal protein S6 kinase alpha-2 (Homo sapiens) (UniProt Q15349); conditions: at 1 µM
[10] = biological target: Ribosomal protein S6 kinase alpha-6 (Homo sapiens) (UniProt Q9UK32); conditions: at 0.1 µM;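 also: reported value is the mean inhibition of RSK4, from the GSK PKIS kinase inhibitor screen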
Chain of Ribosomal protein S6 kinase alpha-6 (Homo sapiens) (Q9UK32 whole entry): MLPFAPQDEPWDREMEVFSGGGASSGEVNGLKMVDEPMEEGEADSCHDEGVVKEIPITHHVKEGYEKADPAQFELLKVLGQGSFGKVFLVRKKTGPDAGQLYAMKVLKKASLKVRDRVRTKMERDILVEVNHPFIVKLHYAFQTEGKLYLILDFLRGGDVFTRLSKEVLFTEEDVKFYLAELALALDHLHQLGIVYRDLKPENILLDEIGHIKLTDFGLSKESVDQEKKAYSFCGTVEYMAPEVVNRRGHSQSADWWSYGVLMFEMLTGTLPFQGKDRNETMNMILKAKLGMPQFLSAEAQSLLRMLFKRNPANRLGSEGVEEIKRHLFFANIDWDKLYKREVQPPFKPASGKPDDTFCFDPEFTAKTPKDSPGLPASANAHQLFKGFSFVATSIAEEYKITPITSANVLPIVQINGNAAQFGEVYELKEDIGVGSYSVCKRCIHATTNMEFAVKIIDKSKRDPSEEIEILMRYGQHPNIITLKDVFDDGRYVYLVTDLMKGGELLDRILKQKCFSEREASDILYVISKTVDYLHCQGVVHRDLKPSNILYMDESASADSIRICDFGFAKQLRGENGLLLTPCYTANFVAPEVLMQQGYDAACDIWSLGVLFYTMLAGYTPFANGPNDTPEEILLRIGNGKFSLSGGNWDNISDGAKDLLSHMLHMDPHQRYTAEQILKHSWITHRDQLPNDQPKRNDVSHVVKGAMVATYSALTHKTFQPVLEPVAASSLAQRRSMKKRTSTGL

Chain of Rho-associated protein kinase 2 (Homo sapiens) (O75116 whole entry, looked up): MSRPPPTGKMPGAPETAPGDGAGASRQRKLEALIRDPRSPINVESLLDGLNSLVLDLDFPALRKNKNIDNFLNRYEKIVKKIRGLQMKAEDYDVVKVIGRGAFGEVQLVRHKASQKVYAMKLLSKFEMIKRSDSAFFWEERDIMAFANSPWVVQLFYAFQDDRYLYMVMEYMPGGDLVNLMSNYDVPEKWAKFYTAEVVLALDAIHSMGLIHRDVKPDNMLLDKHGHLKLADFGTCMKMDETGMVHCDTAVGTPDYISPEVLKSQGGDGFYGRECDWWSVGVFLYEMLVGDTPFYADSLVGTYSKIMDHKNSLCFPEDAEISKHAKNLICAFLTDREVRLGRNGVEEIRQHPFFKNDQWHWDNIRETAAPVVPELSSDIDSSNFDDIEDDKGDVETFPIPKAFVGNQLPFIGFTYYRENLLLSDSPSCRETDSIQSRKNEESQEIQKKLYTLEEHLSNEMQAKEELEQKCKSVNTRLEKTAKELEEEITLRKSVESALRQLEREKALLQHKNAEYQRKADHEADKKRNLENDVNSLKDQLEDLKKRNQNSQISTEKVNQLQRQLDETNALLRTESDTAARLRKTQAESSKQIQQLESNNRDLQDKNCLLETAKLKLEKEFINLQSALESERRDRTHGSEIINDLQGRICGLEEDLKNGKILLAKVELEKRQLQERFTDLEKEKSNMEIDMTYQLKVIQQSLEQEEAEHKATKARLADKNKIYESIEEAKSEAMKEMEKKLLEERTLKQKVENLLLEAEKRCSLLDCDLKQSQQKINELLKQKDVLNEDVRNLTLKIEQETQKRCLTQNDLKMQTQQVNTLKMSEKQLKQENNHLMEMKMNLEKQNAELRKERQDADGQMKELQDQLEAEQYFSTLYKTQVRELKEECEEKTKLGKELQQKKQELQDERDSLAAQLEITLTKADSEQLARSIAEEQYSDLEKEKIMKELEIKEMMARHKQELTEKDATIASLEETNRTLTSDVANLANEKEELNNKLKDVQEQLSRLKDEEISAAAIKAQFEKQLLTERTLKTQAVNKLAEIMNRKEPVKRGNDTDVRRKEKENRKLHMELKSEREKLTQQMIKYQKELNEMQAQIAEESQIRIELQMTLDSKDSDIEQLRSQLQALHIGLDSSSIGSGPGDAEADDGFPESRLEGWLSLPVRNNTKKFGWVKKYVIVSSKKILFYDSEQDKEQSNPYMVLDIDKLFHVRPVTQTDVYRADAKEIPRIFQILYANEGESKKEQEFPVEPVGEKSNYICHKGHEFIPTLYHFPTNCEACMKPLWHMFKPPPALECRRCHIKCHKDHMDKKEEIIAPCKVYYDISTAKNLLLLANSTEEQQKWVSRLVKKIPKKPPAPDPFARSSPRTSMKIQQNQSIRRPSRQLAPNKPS
Chain of Rho-associated protein kinase 1 (Homo sapiens) (Q13464 2-1354 limits assumed): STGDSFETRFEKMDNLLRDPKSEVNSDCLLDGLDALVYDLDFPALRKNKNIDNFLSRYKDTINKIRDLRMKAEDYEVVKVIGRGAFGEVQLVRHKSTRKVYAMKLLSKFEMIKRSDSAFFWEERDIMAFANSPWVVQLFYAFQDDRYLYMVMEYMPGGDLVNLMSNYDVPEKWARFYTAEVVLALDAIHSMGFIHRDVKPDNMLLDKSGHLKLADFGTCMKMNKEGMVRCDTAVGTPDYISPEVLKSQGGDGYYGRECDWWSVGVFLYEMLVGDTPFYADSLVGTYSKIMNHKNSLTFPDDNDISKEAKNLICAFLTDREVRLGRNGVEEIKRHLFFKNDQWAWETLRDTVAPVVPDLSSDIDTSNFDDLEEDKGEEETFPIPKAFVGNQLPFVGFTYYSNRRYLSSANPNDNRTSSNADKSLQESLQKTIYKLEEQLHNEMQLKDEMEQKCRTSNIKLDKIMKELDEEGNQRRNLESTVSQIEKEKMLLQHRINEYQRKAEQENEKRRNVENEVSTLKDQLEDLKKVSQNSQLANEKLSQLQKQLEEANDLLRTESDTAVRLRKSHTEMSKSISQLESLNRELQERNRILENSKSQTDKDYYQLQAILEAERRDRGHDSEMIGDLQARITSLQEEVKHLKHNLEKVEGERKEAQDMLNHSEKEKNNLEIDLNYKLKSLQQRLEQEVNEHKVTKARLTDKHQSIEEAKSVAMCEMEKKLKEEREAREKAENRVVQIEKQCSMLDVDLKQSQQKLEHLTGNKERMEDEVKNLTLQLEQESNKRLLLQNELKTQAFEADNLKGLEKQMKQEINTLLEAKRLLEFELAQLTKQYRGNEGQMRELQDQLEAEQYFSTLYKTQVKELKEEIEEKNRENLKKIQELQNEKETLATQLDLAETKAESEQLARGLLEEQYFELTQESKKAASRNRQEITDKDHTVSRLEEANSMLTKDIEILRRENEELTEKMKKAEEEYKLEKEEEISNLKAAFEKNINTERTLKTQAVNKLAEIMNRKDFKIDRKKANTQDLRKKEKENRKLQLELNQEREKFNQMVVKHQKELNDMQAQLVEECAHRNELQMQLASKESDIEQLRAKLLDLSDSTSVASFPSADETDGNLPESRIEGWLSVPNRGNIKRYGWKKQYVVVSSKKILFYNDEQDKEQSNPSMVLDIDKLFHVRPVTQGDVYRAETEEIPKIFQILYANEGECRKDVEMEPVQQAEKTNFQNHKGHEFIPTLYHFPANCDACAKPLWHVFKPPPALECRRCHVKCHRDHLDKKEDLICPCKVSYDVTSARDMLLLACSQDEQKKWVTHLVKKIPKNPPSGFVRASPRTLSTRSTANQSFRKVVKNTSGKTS

| Compound | inhibition [1] [%] | inhibition [2] [%] | inhibition [3] [%] | inhibition [4] [%] | inhibition [5] [%] | inhibition [6] [%] | inhibition [7] [%] | inhibition [8] [%] | inhibition [9] [%] | inhibition [10] [%] |
| --- | --- | --- | --- | --- | --- | --- | --- | --- | --- | --- |
| CCS(=O)(=O)c1ccc(OC)c(Nc2ncc(-c3cccc(F)c3)o2)c1 | 2.95 | 3.63 | 3.95 | 2.84 | 6.08 | 1.12 | 13.6 | 4.07 | 5.22 | 2.2 |
| Cc1cc(O)cc(C)c1/C=C/c1cncc(C(N)=O)c1 | 3.29 | 3.18 | 2.02 | 0.33 | -0.09 | 1.07 | -0.35 | 1.1 | 1.48 | 0.72 |
| CNC(=O)c1ncccc1Nc1nc(Nc2cc3c(cc2OC)CCCN3C(=O)CN(C)C)nc2[nH]ccc12 | 8.73 | 3.75 | 8.67 | 5.58 | 25.8 | 2.99 | 14.5 | 3.13 | 7.32 | 3.92 |
| COc1cc2c(cc1Nc1nc(Nc3cccc(F)c3C(N)=O)c3cc[nH]c3n1)N(C(=O)CN1CCN(C(C)C)CC1)CC2 | 0.34 | 0.62 | 2.82 | 4.37 | 20.1 | 2.2 | 10.3 | 1.68 | 2.89 | 3.57 |
| CS(=O)(=O)CCNCc1ccoc1-c1ccc2ncnc(Nc3ccc(OCc4ccccc4)cc3)c2c1 | -0.69 | -1.1 | 0.07 | 0.19 | -0.1 | -0.27 | -0.04 | 1.27 | 1.14 | -0.31 |
| CN(C)CCNC(=O)Nc1ccc(N(C)c2ccnc(Nc3ccc(CS(C)(=O)=O)cc3)n2)cc1 | 19.8 | 5.05 | 24 | 2.03 | 2.41 | 0.87 | 2.03 | 2.14 | 4.06 | 1.56 |
| Cc1c2ccc(N(C)c3ccnc(Nc4cccc(S(N)(=O)=O)c4)n3)cc2nn1C | 1.97 | 2.24 | 2.37 | 2 | 3.33 | 1.97 | 3.86 | 3.56 | 5.15 | 2.42 |
| COc1ccc2ncn(-c3cc(O[C@H](C)c4ccccc4C(F)(F)F)c(C(N)=O)s3)c2c1 | 0.18 | -0.01 | -0.4 | 0.85 | 3.85 | 1.38 | 6.99 | 0.69 | 2.5 | 1.31 |
| CN(c1ccc(NC(=O)NCCN2CCOCC2)cc1)c1ccnc(Nc2ccc(CS(C)(=O)=O)cc2)n1 | 8.01 | 4.87 | 18.1 | 1.1 | 3.56 | 2.14 | 2.69 | 1.38 | 2.28 | 1.79 |
| COc1c(C(N)=O)cc(-c2ccc(Cl)cc2)cc1-c1ccc(S(N)(=O)=O)cc1 | 3.19 | 2.99 | 5.06 | 1.96 | 2.12 | 1.72 | 2.53 | 2.4 | 2.98 | 2.25 |
| N#Cc1cccc(Nc2ncc(-c3ccccc3)o2)c1 | 0.71 | 2 | 6.5 | 0.19 | 3.79 | 0.02 | 1.64 | 1.14 | 1.32 | -0.19 |
| COc1ccccc1-c1cc(/C=C2\C(=O)Nc3ncc(Br)cc32)cc(Br)c1O | 2.31 | 1.89 | 2.15 | 0.44 | 0.08 | 0.16 | 1.15 | 1.52 | 3.85 | -0.23 |
| COc1cccc(-n2ncc3c(N/N=C/c4ccc(C(=O)NCCN(C)C)cc4)ncnc32)c1 | 7.32 | 5.29 | 9.45 | 1.48 | 6.32 | 0.89 | 5.65 | 1.89 | 8.18 | 2.38 |
| CC(C)c1ccc(-c2cc(-c3c[nH]nc3-c3ccccn3)ccn2)cc1 | 1.96 | 0.45 | 1.63 | -0.37 | 1.19 | -0.1 | 0.24 | 1.17 | 1.83 | 0.05 |
| Cc1cc(O)cc(C)c1/C=C/c1cncc(C(=O)OC(C)(C)C)c1 | 2.78 | 4.67 | 3.55 | 0.74 | 1.77 | 1.52 | 1.88 | 1.57 | 1.41 | 0.33 |
| Fc1ccc(Nc2nccc(-c3c(-c4ccc(C(F)(F)F)cc4)nn4ncccc34)n2)cc1F | 2.54 | 1.24 | 2.36 | 0.24 | -0.46 | -0.49 | -1.74 | 1.11 | 2.41 | 1.29 |

| Compound | inhibition [1] [%] | inhibition [2] [%] | inhibition [3] [%] | inhibition [4] [%] | inhibition [5] [%] | inhibition [6] [%] | inhibition [7] [%] | inhibition [8] [%] | inhibition [9] [%] | inhibition [10] [%] |
| --- | --- | --- | --- | --- | --- | --- | --- | --- | --- | --- |
| COc1ccc(-c2nn3ncccc3c2-c2ccnc(Nc3ccc(F)c(F)c3)n2)cc1 | 1.15 | 3.85 | 6.06 | 4.22 | 7.89 | 4.49 | 7.14 | 2.96 | 2.69 | 1.78 |
| COC(=O)Nc1nc2cc(Oc3ccc(NC(=O)Nc4ccccc4)cc3)ccc2[nH]1 | 6.47 | 8.68 | 17.2 | 1.66 | 4.06 | 2.3 | 3.56 | 1.67 | 1.89 | 1.27 |
| CC1=C(C(=O)Nc2ccc3[nH]nc(C)c3c2)C(c2ccc(C(F)(F)F)cc2)CC(=O)N1 (stereo not given) | 89.8 | 70.3 | 83.8 | 2.72 | 11.3 | 1.64 | 17.2 | 1.77 | 9.89 | 3.48 |
| COC(=O)Nc1nc2ccc(Oc3ccc(NC(=O)Nc4cc(C(F)(F)F)ccc4F)cc3)cc2s1 | 1.94 | 0.66 | 1.17 | 1.59 | 2.46 | 0.8 | 2.83 | 3.19 | 13.1 | 0.36 |
| NS(=O)(=O)c1cccc(N/C=C2\C(=O)Nc3ccccc32)c1 | 3.96 | 2.91 | 5.46 | 3.72 | 17.6 | 2.42 | 15.2 | 5.57 | 26.2 | 4.77 |
| CC1(C)CC(n2cnc(-c3ccc(F)cc3)c2-c2ccnc(N)n2)CC(C)(C)N1 | 1.6 | 1.54 | 1.8 | 1.07 | 1.93 | 1.45 | 2.77 | 1.16 | 1.53 | 0.66 |
| CC1=C(C(=O)Nc2ccc3[nH]ncc3c2)C(c2ccc(F)cc2)N=C(c2ccc(C(F)(F)F)nc2)N1 (stereo not given) | 73.2 | 35.7 | 75 | 0.61 | 4.49 | -0.02 | 2.71 | 1.05 | 3.76 | 0.55 |
| N#Cc1ccc2c(-c3ccnc(NC4CC4)n3)c(-c3ccc(F)cc3)nn2c1 | 0.26 | 0.99 | 0.79 | 0.57 | 0.36 | 0.08 | 0.42 | 1.03 | 1.48 | 1.23 |
| COc1cccc(Nc2nccc(-c3cnn4ncccc34)n2)c1 | 6.3 | 2.21 | 15.4 | 0.64 | 4.33 | -0.39 | 2.48 | -0.61 | 2.4 | -1.37 |
| NS(=O)(=O)c1ccc(N/N=C2\C(=O)Nc3ccc(C(=O)NCc4ccncc4)cc32)cc1 | 5.11 | 4.18 | 15.1 | 1.77 | 7.98 | 2.2 | 6.7 | 1.92 | 7.63 | 3.7 |
| CS(=O)(=O)CCNCc1ccc(-c2ccc3ncnc(Nc4ccc(OCc5cccc(C(F)(F)F)c5)cc4)c3c2)o1 | 3.01 | 2.07 | 3.5 | 0.96 | 2.45 | -0.35 | 3.53 | 1.21 | 2.69 | 0.05 |
| OCCCNc1nccc(-c2c(-c3ccc(F)cc3)nn3cc(C(F)(F)F)ccc23)n1 | 2.58 | 2.07 | 2.72 | 1.23 | 2.41 | 0.38 | 1.08 | 1.69 | 2.43 | 0.24 |
| CCCNc1cccc(-n2ncc3c(N/N=C/c4ccncc4)ncnc32)c1 | 13.7 | 4.97 | 28.1 | 1.36 | 4.72 | 1.62 | 4.75 | -0.01 | 2.43 | 0.53 |
| Cn1c(-c2nonc2N)nc2cnccc21 | 52.4 | 20 | 67.5 | 9.65 | 44.8 | 3.58 | 23 | 8.32 | 41.4 | 2.49 |
| CCN1CCC(C(=O)Nc2n[nH]c3nnc(-c4cccc(F)c4F)cc23)CC1 | -0.9 | 0.68 | -0.77 | 0.15 | 0.28 | 1.06 | 2.16 | -0.71 | 1.38 | 0.8 |
